Data on 29 molecules can be found in PubChem BioAssay AID1224904 (Broad Institute, 2016).

“And” between values parts separate entries of the source, which are not always exact repeats. Equal values may be shown once. Hit rate of the full screen: of about 37,000 compounds, about 290 (0.78%) were called active. Not shown: some 10% with an inconclusive outcome.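 The calls were made as follows: active = mean inhibition of at least 10% in the main channel, exceeding the control channel by a set limit; inconclusive = inhibition of 10% or more but channel gap under a set limit; inactive = mean inhibition below 10%.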 The sample as a whole holds a higher share of actives than the screen did.

This experiment in a line: DUX4 transcriptional activity inhibition in cells – 293T cells, Gaussia and Italica luciferase, primary screen (AID 1224904).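 As to activity change, negative = inhibition: 0% = median of neutral control wells and -100% = median of positive control wells.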 The settings on record: 293T-iDUX4 ZSCAN4-Gaussia luciferase reporter, 24 h, stronger effect = lower value, concentration not given here; for Gaussia minus Italica difference: measured here: selective DUX4 reporter inhibition.
The mark [1] stands for this setting: measured here: Italica tet-on control reporter.

Turning to `C[C@@H](O)C#Cc1ccc([C@@H]2[C@H](CO)N3CCCCN(S(=O)(=O)c4ccccc4)C[C@@H]23)cc1`, the activity change, negative = inhibition is 10.1% (inactive) and the Gaussia minus Italica difference was determined as 13.3%. For the same molecule, the activity change, negative = inhibition under setting [1] is -3.26%.

Regarding `C[C@@H](O)C#Cc1ccc([C@@H]2[C@H]3CN(S(=O)(=O)c4ccccc4)CCCCN3[C@H]2CO)cc1`, the activity change, negative = inhibition is 25.7% (inactive) and the Gaussia minus Italica difference turned out to be 12.9%. For the same molecule, the activity change, negative = inhibition under setting [1] stood at 12.9%.

As to `CNC(=O)C[C@H]1CC[C@@H]2[C@H](COc3ccc(NC(=O)Nc4ccc(F)c(F)c4)cc3C(=O)N2C)O1`, the activity change, negative = inhibition was -0.979% (inactive) and the Gaussia minus Italica difference is 2.86%. Further, the activity change, negative = inhibition under setting [1] was -3.84%.

In the case of `C[C@H](O)C#Cc1ccc([C@@H]2[C@H](CO)N3CCCCN(CC4CC4)C[C@@H]23)cc1`, the activity change, negative = inhibition was 4.25% (inactive) and the Gaussia minus Italica difference is -4.76%. For the same molecule, the activity change, negative = inhibition under setting [1] was 9.01%.

Turning to `COc1ccccc1C#Cc1cnc2c(c1)C(=O)N([C@@H](C)CO)C[C@@H](C)[C@H](CN(C)C(=O)CN(C)C)O2`, the activity change, negative = inhibition is -1.64% (inactive) and the Gaussia minus Italica difference is 2.47%. In addition, the activity change, negative = inhibition under setting [1] worked out at -4.12%.

Take `CN1C(=O)c2cc(NC(=O)c3ccc(F)cc3)ccc2OC[C@H]2O[C@H](CC(=O)N3CCOCC3)CC[C@@H]21`: the activity change, negative = inhibition was 1.69% (inactive) and the Gaussia minus Italica difference was 9.5%. Further, the activity change, negative = inhibition under setting [1] was determined as -7.81%.

As to `CCCC(=O)Nc1ccc2c(c1)C(=O)N(C)[C@@H]1CC[C@H](CC(=O)NCCN3CCCCC3)O[C@@H]1CO2`, the activity change, negative = inhibition was -1.36% (inactive) and the Gaussia minus Italica difference is -6.6%. For the same molecule, the activity change, negative = inhibition under setting [1] was found to be 5.24%.

For `C[C@@H]1CN([C@H](C)CO)C(=O)c2c(c3ccccc3n2C)-c2ccccc2CO[C@@H]1CN(C)Cc1ccccc1C(F)(F)F`, the activity change, negative = inhibition is -42% (active) and the Gaussia minus Italica difference was -36.9%. Moreover, the activity change, negative = inhibition under setting [1] was -5.06%.

Consider `C[C@@H]1CN([C@@H](C)CO)C(=O)c2c(c3ccccc3n2C)-c2ccccc2CO[C@@H]1CN(C)Cc1cccc(C(=O)O)c1`, for which the activity change, negative = inhibition was 7.37% (inactive) and the Gaussia minus Italica difference is 2.36%. Moreover, the activity change, negative = inhibition under setting [1] was 5%.

On to `COc1ccc(NC(=O)Nc2ccc3c(c2)[C@@H]2C[C@@H](CC(=O)NCc4ccncc4)O[C@@H](CO)[C@@H]2O3)cc1`, for which the activity change, negative = inhibition was -2.23% (inactive) and the Gaussia minus Italica difference is -4.25%. The activity change, negative = inhibition under setting [1] turned out to be 2.02%.

For `N#Cc1ccc(-c2ccc(C3[C@@H]4CN(S(=O)(=O)c5ccc(F)cc5)C[C@H]3N4)cc2)cc1` (some centres not stated), the activity change, negative = inhibition was -15.8% (active) and the Gaussia minus Italica difference was -27.5%. Besides, the activity change, negative = inhibition under setting [1] came out at 11.7%.

Consider `C[C@H](NC(=O)C[C@H]1C=C[C@H](NS(=O)(=O)c2cccc(F)c2)[C@@H](CO)O1)c1ccccc1`, for which the activity change, negative = inhibition is 2.8% (inactive) and the Gaussia minus Italica difference is 1.67%. Moreover, the activity change, negative = inhibition under setting [1] stood at 1.12%.

On to `CCCNC(=O)[C@@H]1[C@@H](CO)[C@@H]2Cn3c(ccc(C4=CCCCC4)c3=O)[C@H]1N2CCC`, for which the activity change, negative = inhibition was 0.23% (inactive) and the Gaussia minus Italica difference is 0.57%. In addition, the activity change, negative = inhibition under setting [1] is -0.339%.

In the case of `O=C(Cc1ccncc1)N1C[C@@H]2N[C@H](C1)C2c1ccc(-c2ccc(F)cc2)cc1` (some centres not stated), the activity change, negative = inhibition is -3.63% (inactive) and the Gaussia minus Italica difference was determined as -4.98%. In addition, the activity change, negative = inhibition under setting [1] turned out to be 1.35%.

Turning to `CN1C(=O)c2cc(NS(=O)(=O)c3ccc(Cl)cc3)ccc2OC[C@H]2O[C@@H](CC(=O)O)CC[C@H]21`, the activity change, negative = inhibition is 2.17% (inactive) and the Gaussia minus Italica difference is 2.63%. Also, the activity change, negative = inhibition under setting [1] is -0.461%.

Regarding `CC(C)CC#Cc1ccc([C@@H]2[C@@H](CO)N3C(=O)CN(C(=O)c4cnccn4)C[C@@H]23)cc1`, the activity change, negative = inhibition is -2.25% (inactive) and the Gaussia minus Italica difference is -6.63%. Besides, the activity change, negative = inhibition under setting [1] was 4.38%.

With `C[C@@H](NC(=O)C[C@H]1CC[C@@H](NC(=O)Cc2ccccn2)[C@@H](CO)O1)c1ccccc1`, the activity change, negative = inhibition was 14.3% (inactive) and the Gaussia minus Italica difference was 12.6%. Moreover, under setting [1], the activity change, negative = inhibition was 1.74%.

As for `C/C=C/c1ccc([C@H]2[C@@H](CO)N(S(C)(=O)=O)[C@@H]2CN(C)C(=O)CC)cc1`, the activity change, negative = inhibition was -5.98% (inactive) and the Gaussia minus Italica difference is -2.63%. Besides, under setting [1], the activity change, negative = inhibition was found to be -3.34%.

`CCCNC(=O)N(C)C[C@@H]1Oc2ncc(C#CCc3ccccc3)cc2C(=O)N([C@@H](C)CO)C[C@H]1C`: the activity change, negative = inhibition was 5.53% (inactive) and the Gaussia minus Italica difference was 1.6%. Moreover, under setting [1], the activity change, negative = inhibition is 3.94%.

On to `CCCN1[C@H](C(=O)N2CCCCC2)[C@@H](CO)[C@@H]2Cn3c(ccc(-c4ccccc4F)c3=O)[C@@H]21`, for which the activity change, negative = inhibition was -5.69% (inactive) and the Gaussia minus Italica difference is -5.56%. Further, the activity change, negative = inhibition under setting [1] came out at -0.135%.

Turning to `O=C(C1CCC1)N1CC2(C1)[C@H](c1ccccc1)[C@H](CO)N2Cc1nccs1`, the activity change, negative = inhibition was 12.8% (inactive) and the Gaussia minus Italica difference was 10.6%. Moreover, the activity change, negative = inhibition under setting [1] was found to be 2.26%.

For the molecule `COc1ccc2c3c([nH]c2c1)[C@@H](CO)N(Cc1cc(F)ccc1F)CC31CN(C(=O)C2CCC2)C1`, the activity change, negative = inhibition is -77.2% (active) and the Gaussia minus Italica difference is -33.6%. The activity change, negative = inhibition under setting [1] came out at -43.6%.

Turning to `COc1ccccc1CN1[C@@H]2CNC[C@H]1C2c1ccc(-c2cccc(C#N)c2)cc1` (some centres not stated), the activity change, negative = inhibition is 2.24% (inactive) and -7% (inactive); the Gaussia minus Italica difference was -5.67% and 6.5%. For the same molecule, under setting [1], the activity change, negative = inhibition was 7.91% and -13.5%.

As to `O=C1CCC(=O)N[C@H](c2ccccc2)C/C=C\CCN1`, the activity change, negative = inhibition is -2.86% (inactive) and the Gaussia minus Italica difference is 0.183%. Besides, under setting [1], the activity change, negative = inhibition was -3.05%.

`COCC(=O)N(C[C@H]1N[C@H](CO)[C@H]1c1ccc(C2=CCCCC2)cc1)C(C)C`: the activity change, negative = inhibition is 2.12% (inactive) and the Gaussia minus Italica difference was determined as -1.6%. The activity change, negative = inhibition under setting [1] was determined as 3.71%.

Turning to `CO[C@@H]1CC[C@@H]2CCOc3c(C#N)cccc3C(=O)N(C)C[C@@H](C)C(=O)N(C)C[C@@H]1O2`, the activity change, negative = inhibition was -3.12% (inactive) and the Gaussia minus Italica difference is -1.62%. In addition, the activity change, negative = inhibition under setting [1] is -1.5%.

Take `C/C=C/c1ccc(C2[C@H]3CNC[C@@H]2N3C(=O)Nc2cc(F)ccc2F)cc1` (some centres not stated): the activity change, negative = inhibition was 15.1% (inactive) and 2.98% (inactive); the Gaussia minus Italica difference is 11.2% and 0.626%. Further, the activity change, negative = inhibition under setting [1] is 3.89% and 2.36%.

`COc1ccc(C#Cc2ccc3c(c2)[C@H]2[C@H](CCN2Cc2nccs2)[C@@H](CO)N3)cc1`: the activity change, negative = inhibition was -46.9% (active) and the Gaussia minus Italica difference was -28.6%. Moreover, the activity change, negative = inhibition under setting [1] was -18.3%.

Consider `COc1ccc(NC(=O)N(C)C[C@@H]2OCc3cn(nn3)CCCC(=O)N([C@H](C)CO)C[C@H]2C)c(OC)c1`, for which the activity change, negative = inhibition was -6.81% (inactive) and the Gaussia minus Italica difference is -11.6%. In addition, under setting [1], the activity change, negative = inhibition was 4.76%.
